Where “and” joins values, the source holds several entries; their conditions need not be identical. Identical values can stand only once. Records with an inconclusive call do not appear. Entries that show only a call come without a potency. The source holds several records for some structures; these can differ, active in one and inactive in another. Calls of active or inactive are those of the source. Unless noted, calls come from the whole dose curve.
What was measured:
[1] = Nuclear factor erythroid 2-related factor 2/antioxidant responsive element (Nrf2/ARE) small molecule agonists: qHTS cell viability counter screen in human keratinocytes (AID 1919968; active = well fitted curve in the direction sought with a large enough effect in the repeat runs; an effect the other way counts as inactive or inconclusive; note: nearly all actives have a fitted effect of over 55% in size; note: potency is the fitted concentration of half-maximal effect)
Summary of the method: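 HaCaT ARE reporter line, 1,500 cells/well; 5 h settle, 37 C/5% CO2; cpd in DMSO pinned; 23 h exposure; CellTiter-Fluor, 1 h; fluorescence.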

[2] = Nuclear factor erythroid 2-related factor 2/antioxidant responsive element (Nrf2/ARE) small molecule agonists: luciferase reporter gene qHTS assay in human keratinocytes (AID 1919969); note: nearly all actives have a fitted effect of over 35% in size; note: potency is the fitted concentration of half-maximal effect
[3] = target: Gonadotropin-releasing hormone receptor (Homo sapiens) (UniProt P30968); assay: Human gonadotropin-releasing hormone receptor (GnRHR) small molecule agonists, calcium flux assay in GnRHR-HEK293 cells (AID 1920063); note: nearly all actives have a fitted effect of over 35% in size
Gonadotropin-releasing hormone receptor (Homo sapiens), sequence (P30968 whole entry, looked up): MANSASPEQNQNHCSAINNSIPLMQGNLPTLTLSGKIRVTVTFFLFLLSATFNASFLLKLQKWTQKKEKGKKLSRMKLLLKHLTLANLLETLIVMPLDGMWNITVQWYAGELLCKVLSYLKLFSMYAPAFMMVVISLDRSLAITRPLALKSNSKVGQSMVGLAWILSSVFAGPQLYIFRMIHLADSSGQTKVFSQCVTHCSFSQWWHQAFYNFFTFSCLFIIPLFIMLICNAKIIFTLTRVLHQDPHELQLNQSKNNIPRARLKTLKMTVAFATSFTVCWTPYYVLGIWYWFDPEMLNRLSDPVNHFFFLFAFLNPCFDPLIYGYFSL
Summary of the method: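 GnRHR-HEK293, 1500 cells/well, 18 h 37 C/5% CO2; Ca dye 1 h 37 C; cpd pinned (DMSO), agonist mode; kinetic FL 480/540, 3 min, 1 s reads; 15 conc, n=3.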

[4] = target: KiSS-1 receptor (Homo sapiens) (UniProt Q969F8); assay: Human kisspeptin (KISS1R) small molecule agonists, calcium flux assay in KISS1R-HEK293 cells (AID 1920064; active = well fitted curve in the direction sought with a large enough effect in the repeat runs; an effect the other way counts as inactive or inconclusive)
KiSS-1 receptor (Homo sapiens), sequence (Q969F8 whole entry, looked up): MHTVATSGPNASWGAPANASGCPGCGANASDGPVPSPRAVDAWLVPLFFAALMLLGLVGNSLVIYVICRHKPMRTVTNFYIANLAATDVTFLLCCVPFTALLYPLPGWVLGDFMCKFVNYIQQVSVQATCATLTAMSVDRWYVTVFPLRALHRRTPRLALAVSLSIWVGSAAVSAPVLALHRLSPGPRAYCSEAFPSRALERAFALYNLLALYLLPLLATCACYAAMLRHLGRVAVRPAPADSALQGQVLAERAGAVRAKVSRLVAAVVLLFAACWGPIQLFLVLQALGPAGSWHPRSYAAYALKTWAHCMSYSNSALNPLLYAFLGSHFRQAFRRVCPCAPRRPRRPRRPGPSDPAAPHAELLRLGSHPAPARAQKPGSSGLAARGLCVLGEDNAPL
Summary of the method: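 Stable human KISS1R HEK293 line; 18 h plating, 37 C/5% CO2; calcium dye 1 h 37 C; compound pin transfer; kinetic fluorescence Ex/Em 480/540, 3 min.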

[5] = G protein-coupled receptor (GPCR) small molecule agonists, calcium flux assay: HEK293 wild type cell line counter screen (AID 1920065)
Summary of the method: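 Kinetic fluorescence at Ex/Em 480/540, recorded every second over 3 min, served as the read-out after compound addition. Each compound was tested at 15 concentrations in triplicate on cells pre-loaded with calcium dye for 1 h.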

[6] = p53 small molecule agonists, cell-based qHTS assay with human liver microsomes (AID 1963577);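 note: p53 response element beta-lactamase reporter cells with liver microsomes plus NADPH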
Summary of the method: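 p53RE-bla cells; 5 h settle, 37 C/5% CO2; cpd + HLM 0.5 mg/mL + NADPH 0.5 mg/mL (final); 16 h 37 C; LiveBLAzer 2 h RT dark; fluorescence readout.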

[7] = p53 small molecule agonists, cell-based qHTS assay with human liver microsomes: qHTS cell viability counter screen (AID 1963579); note: nearly all actives have a fitted effect of over 45% in size
Summary of the method: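 Luminescent CellTiter-Glo read-out, 30 min at room temperature, gauged cytotoxicity in p53RE-bla cells exposed 16 h at 37 C to DMSO-dissolved compounds with metabolic activation by human liver microsomes and NADPH, each 0.5 mg/mL final.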

[8] = p53 small molecule agonists, cell-based qHTS assay with rat liver microsomes: qHTS cell viability counter screen (AID 1963580); note: nearly all actives have a fitted effect of over 45% in size
Summary of the method: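 p53RE-bla HCT-116 cells were exposed 16 h at 37 C to compounds with rat liver microsomes (0.5 mg/mL) and NADPH (0.5 mg/mL). Viability was measured in the same wells as ATP content by CellTiter-Glo luminescence.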

[9] = p53 small molecule agonists, cell-based qHTS assay: qHTS cell viability counter screen (AID 1963581); note: nearly all actives have a fitted effect of over 45% in size; note: potency is the fitted concentration of half-maximal effect
Summary of the method: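 HCT-116 p53RE-bla cells, 4,000/well, plated 5 h before compound pin transfer; 16 h at 37 C; bla substrate 2 h RT; then CellTiter-Glo, 30 min RT, luminescence.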

[10] = p53 small molecule agonists, cell-based qHTS assay (AID 1963582; active = well fitted activation curve with a large enough effect in the signal ratio in the repeat runs, not every such curve was filed as active; the % refers to the signal ratio)
Summary of the method: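 Reporter line: p53RE-bla. Pre-incubation 5 h, 37 C, 5% CO2; compound (DMSO, pin tool) 16 h, 37 C; B/G FRET substrate 2 h RT; fluorescence intensity read.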

[11] = cAMP Responsive Elements (CRE) small molecule agonists, cell-based qHTS assay (AID 1963590)
Summary of the method: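 HEK 293T CRE-bla, 2,000 cells/well, 18 h preincubation 37 C/5% CO2; cpds (DMSO) pinned, 3 h; LiveBLAzer B/G FRET substrate, 2 h RT.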

[12] = cAMP Responsive Elements (CRE) small molecule antagonists, cell-based qHTS assay (AID 1963591; active = well fitted inhibition curve with a large enough effect in the signal ratio in the repeat runs, not every such curve was filed as active; the % refers to the signal ratio)
Summary of the method: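 Beta-lactamase reporter read by FRET substrate (LiveBLAzer B/G) after 2 h at room temperature. CRE-bla HEK293T cells had received compound plus 0.25 uM (final) NKH477 for 3 h at 37 °C.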

[13] = target: Beta-2 adrenergic receptor (Homo sapiens) (UniProt P07550); assay: Adrenergic beta2 receptor (ADRB2) small molecule antagonists, cell-based qHTS assay (AID 1963592); note: nearly all actives have a fitted effect of over 50% in size; note: potency is the fitted concentration of half-maximal effect
Beta-2 adrenergic receptor (Homo sapiens), sequence (P07550 whole entry, looked up): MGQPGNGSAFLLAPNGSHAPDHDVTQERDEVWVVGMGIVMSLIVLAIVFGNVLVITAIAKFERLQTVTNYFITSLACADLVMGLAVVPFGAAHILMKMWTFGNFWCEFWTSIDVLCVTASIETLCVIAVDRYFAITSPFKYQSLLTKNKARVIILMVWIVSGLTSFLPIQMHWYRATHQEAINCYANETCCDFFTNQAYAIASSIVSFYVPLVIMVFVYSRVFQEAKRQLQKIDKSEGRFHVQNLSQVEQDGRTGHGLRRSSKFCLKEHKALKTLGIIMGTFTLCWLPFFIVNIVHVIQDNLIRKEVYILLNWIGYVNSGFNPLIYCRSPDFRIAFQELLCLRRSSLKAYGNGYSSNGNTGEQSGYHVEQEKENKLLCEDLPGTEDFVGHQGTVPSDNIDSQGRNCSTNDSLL
Summary of the method: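 Cells (CHO, stable ADRB2 overexpression) incubated 18-20hr at 37C; compounds added from DMSO; agonist mix (1nM isoproterenol, 100uM IBMX, 25uM Ro-20-1724) added; 0.5hr RT; d2-cAMP and anti-cAMP-cryptate added; 1hr RT; 665/615 nm read.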

[14] = target: Beta-2 adrenergic receptor (Homo sapiens) (UniProt P07550); assay: Adrenergic beta2 receptor (ADRB2) small molecule agonists, cell-based qHTS assay (AID 1963593);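 note: CHO cells stably overexpressing human ADRB2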
Summary of the method: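 CHO cells stably over-expressing ADRB2 were plated overnight at 37C, then dosed with compounds plus a stimulation mix containing 100uM IBMX and 25uM Ro-20-1724 for 0.5hr at room temperature. cAMP was measured by HTRF competition, 1hr.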

[15] = target: D(2) dopamine receptor (Homo sapiens) (UniProt P14416); assay: Dopamine D2 receptor (DRD2) small molecule agonists, cell-based qHTS assay (AID 1963594); note: nearly all actives have a fitted effect of over 35% in size
D(2) dopamine receptor (Homo sapiens), sequence (P14416 whole entry, looked up): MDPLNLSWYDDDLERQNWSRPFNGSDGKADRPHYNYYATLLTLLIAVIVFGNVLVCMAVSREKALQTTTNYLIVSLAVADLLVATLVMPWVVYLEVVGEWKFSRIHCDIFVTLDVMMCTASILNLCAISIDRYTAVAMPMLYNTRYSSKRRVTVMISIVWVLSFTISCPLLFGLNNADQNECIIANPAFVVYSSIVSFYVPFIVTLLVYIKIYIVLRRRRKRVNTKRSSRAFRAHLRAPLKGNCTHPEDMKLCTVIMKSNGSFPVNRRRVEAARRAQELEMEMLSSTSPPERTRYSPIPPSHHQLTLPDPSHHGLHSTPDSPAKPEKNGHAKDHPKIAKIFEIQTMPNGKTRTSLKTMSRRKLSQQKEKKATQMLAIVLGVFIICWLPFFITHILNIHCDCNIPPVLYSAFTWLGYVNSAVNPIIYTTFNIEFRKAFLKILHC
Summary of the method: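 HEK293 cells stably expressing human DRD2, pre-treated with PDE inhibitor Ro20-1724 (0.1 mM final) and compound 10 min at room temperature, then stimulated with NKH477 (200nM […]) for 30 min. cAMP read by HTRF (665/620 nm).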

[16] = target: D(2) dopamine receptor (Homo sapiens) (UniProt P14416); assay: Dopamine D2 receptor (DRD2) small molecule antagonists, cell-based qHTS assay (AID 1963595; active = well fitted inhibition curve with a large enough effect in the signal ratio in the repeat runs, with a control signal flat; the % refers to the signal ratio)
Summary of the method: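 Cells were plated and grown for 24 h at 37 °C. Ro20-1724 (0.1 mM final) went in first, then compound for 10 min. NKH477 (200 nM) with quinpirole (12 nM) followed for 30 min at RT, then HTRF detection reagents for 1 h.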

[17] = target: 5-hydroxytryptamine receptor 2A (Homo sapiens) (UniProt P28223); assay: 5-hydroxytryptamine receptor 2A (HTR2A) small molecule antagonists, cell-based qHTS assay (AID 1963586); note: nearly all actives have a fitted effect of over 45% in size
5-hydroxytryptamine receptor 2A (Homo sapiens), sequence (P28223 whole entry, looked up): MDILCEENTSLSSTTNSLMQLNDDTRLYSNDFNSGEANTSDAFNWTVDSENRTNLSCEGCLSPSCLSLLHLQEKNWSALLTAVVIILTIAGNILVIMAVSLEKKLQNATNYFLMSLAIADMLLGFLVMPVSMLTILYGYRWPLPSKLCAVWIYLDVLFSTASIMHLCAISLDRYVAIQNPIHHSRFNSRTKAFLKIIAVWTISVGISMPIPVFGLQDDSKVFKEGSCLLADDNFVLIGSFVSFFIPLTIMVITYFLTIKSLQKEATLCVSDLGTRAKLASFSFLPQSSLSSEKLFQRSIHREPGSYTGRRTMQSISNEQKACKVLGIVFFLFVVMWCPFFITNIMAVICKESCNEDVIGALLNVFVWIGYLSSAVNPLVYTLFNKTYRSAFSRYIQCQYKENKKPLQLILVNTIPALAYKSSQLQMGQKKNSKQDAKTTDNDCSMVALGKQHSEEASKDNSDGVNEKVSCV
Summary of the method: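 Antagonist-mode intracellular calcium assay: DOI (4 nM) added after 5 min compound pre-incubation at room temperature to dye-loaded HTR2A-CHO cells. Fluorescence followed for 3 min, sampled every second.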

[18] = target: 5-hydroxytryptamine receptor 2A (Homo sapiens) (UniProt P28223); assay: 5-hydroxytryptamine receptor 2A (HTR2A) small molecule agonists, cell-based qHTS assay (AID 1963587); note: nearly all actives have a fitted effect of over 30% in size
Summary of the method: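 CHO cells stably expressing human HTR2A, plated 18 h, loaded with calcium dye 1 h at 37 C. Agonist mode: compounds added and intracellular calcium fluorescence recorded kinetically for 2 min at 1 sec intervals.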

[19] = target: Muscarinic acetylcholine receptor M1 (Homo sapiens) (UniProt P11229); assay: Cholinergic receptor muscarinic 1 (CHRM1) small molecule antagonists, cell-based qHTS assay (AID 1963588); note: nearly all actives have a fitted effect of over 40% in size
Muscarinic acetylcholine receptor M1 (Homo sapiens), sequence (P11229 whole entry, looked up): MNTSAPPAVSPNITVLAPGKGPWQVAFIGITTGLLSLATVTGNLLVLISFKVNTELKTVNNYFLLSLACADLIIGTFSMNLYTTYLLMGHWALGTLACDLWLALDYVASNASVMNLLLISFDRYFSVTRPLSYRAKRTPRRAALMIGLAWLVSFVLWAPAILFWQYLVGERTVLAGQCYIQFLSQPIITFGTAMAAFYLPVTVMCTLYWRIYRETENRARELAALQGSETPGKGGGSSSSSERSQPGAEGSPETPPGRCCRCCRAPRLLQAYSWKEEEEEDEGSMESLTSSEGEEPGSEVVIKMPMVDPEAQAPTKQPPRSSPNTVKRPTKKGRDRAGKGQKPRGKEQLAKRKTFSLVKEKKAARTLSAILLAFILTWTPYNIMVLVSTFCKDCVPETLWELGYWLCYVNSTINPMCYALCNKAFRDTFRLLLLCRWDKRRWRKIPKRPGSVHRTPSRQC
Summary of the method: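 CHRM1-CHO calcium-flux assay, antagonist mode. Cells were seeded 18 h, dye-loaded 1 h at 37 C and given compound for 5 min at RT, then acetylcholine was added at 50nM. FDSS fluorescence was read 3 min; 15 concentrations, three runs.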

[20] = target: Muscarinic acetylcholine receptor M1 (Homo sapiens) (UniProt P11229); assay: Cholinergic receptor muscarinic 1 (CHRM1) small molecule agonists, cell-based qHTS assay (AID 1963589); note: nearly all actives have a fitted effect of over 35% in size
Summary of the method: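 Human M1 in stable CHO line; 18 h plating, 1 h dye load 37 C; cpd added (agonist mode); Ca2+ fluorescence kinetic read, 1 s intervals; 15 conc, 3 runs.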

Structure (SMILES) | Potency [1] | Potency [2] | Potency [3] | Potency [4] | Potency [5] | Potency [6] | Potency [7] | Potency [8] | Potency [9] | Potency [10] | Potency [11] | Potency [12] | Potency [13] | Potency [14] | Potency [15] | Potency [16] | Potency [17] | Potency [18] | Potency [19] | Potency [20]
CC1=NN(c2ccccc2)C(=O)C1 | inactive | inactive | inactive | inactive | inactive | inactive | inactive | inactive | inactive | inactive | inactive | inactive | inactive | inactive | inactive | inactive |  |  |  | 
C=C[Si](OCCOC)(OCCOC)OCCOC | inactive | inactive | inactive | inactive | inactive | inactive | inactive | inactive | inactive | inactive | inactive | inactive | inactive | inactive | inactive | inactive | inactive | inactive | inactive | inactive
COC(=O)c1ccc(C)cc1 | inactive | inactive | inactive | inactive | inactive | inactive | inactive | inactive | inactive | inactive | inactive | inactive | inactive |  | inactive | inactive | inactive | inactive |  | inactive
NC(=O)NC(N)=O | inactive | inactive | inactive | inactive | inactive | inactive | inactive |  | inactive | inactive | inactive | inactive | inactive |  | inactive | inactive |  | inactive |  | inactive
c1ccc2ccccc2c1 | inactive | inactive | inactive | inactive | inactive |  | inactive | inactive | inactive | inactive |  | inactive | inactive |  |  | inactive | inactive | inactive | inactive | inactive
CCCCCCCCCCCCCCCC(=O)O | inactive | inactive | inactive | inactive | inactive |  | inactive | inactive | inactive | inactive |  | inactive | inactive | inactive | inactive | inactive | inactive | inactive | inactive | inactive
O=C1CCCC1 | inactive | inactive | inactive | inactive | inactive |  | inactive | inactive | inactive | inactive | inactive | inactive | inactive |  | inactive | inactive | inactive | inactive | inactive | inactive
CCCCOCCOC(=O)c1ccccc1C(=O)OCCOCCCC | 47.5 µM (active) and inactive | 23.8 µM (active) and 68.6 µM (active) | inactive | inactive | inactive |  | inactive | inactive | inactive | inactive | inactive | inactive | inactive | inactive | inactive | inactive | inactive | inactive | inactive | inactive
COCCOCCOC | inactive | inactive | inactive | inactive | inactive |  | inactive |  | 145 nM (active) and inactive | inactive | inactive | inactive |  | inactive | inactive | inactive | inactive | inactive | inactive | inactive
CCC1(c2ccccc2)C(=O)NCNC1=O | inactive | inactive | inactive | inactive | inactive |  | inactive | inactive | inactive | inactive | inactive | inactive | inactive |  | inactive | inactive |  |  |  | 
CCn1c2ccccc2c2cc(N)ccc21 | inactive | inactive | inactive | inactive | inactive |  |  | inactive | inactive | inactive | inactive |  | 67.9 µM (active) and inactive | inactive | inactive | inactive | inactive | inactive | inactive | inactive
CCCCC(CC)COC(=O)C(C#N)=C(c1ccccc1)c1ccccc1 (stereo unspecified) | inactive | inactive | inactive | inactive | inactive |  | inactive | inactive | inactive | inactive | inactive | inactive | inactive | inactive | inactive | inactive | inactive | inactive |  | inactive
CC(=O)Nc1nnc(S(N)(=O)=O)s1 | inactive | inactive | inactive | inactive | inactive |  | inactive | inactive | inactive | inactive |  | inactive | inactive | inactive | inactive | inactive |  |  |  | 
Cc1ccc(Cl)cc1 | inactive | inactive | inactive | inactive | inactive |  | inactive | inactive | inactive | inactive | inactive |  |  | inactive | inactive |  | inactive | inactive | inactive | inactive
C=CCc1ccc(O)c(OC)c1 | inactive | inactive | inactive | inactive | inactive |  | inactive | inactive | inactive | inactive | inactive | inactive | inactive | inactive | inactive | inactive |  |  |  | 
C=Cc1ccc(C)cc1 | inactive | inactive | inactive | inactive | inactive |  | inactive | inactive | inactive | inactive | inactive | inactive | inactive | inactive | inactive | inactive | inactive | inactive | inactive | inactive
